Measured values taken from PubChem BioAssay AID1159580 (chemical genetic matrix, 2015).
Among all 5,500 compounds or so, about 2,000 (36%) were called active. Roughly 18% stayed inconclusive and do not appear here. The list shows a part of the results. Values without a mark were called inactive. Rule as the data show it: active = normalized growth mostly below about 0.91 (no sharp cut-off); inconclusive = no clear call, values can overlap the other calls; inactive = mostly above about 0.92.

Experiment: chemical genetic growth profiling, strain panel (AID 1159580);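 also: tested at 20 µM; growth read once vehicle control cultures reached saturation at 30 °C; 1 = growth at the plate median or of vehicle wells; lower values mean less growth of the strain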
Conditions: growth OD
[1] = S. cerevisiae deletion strains, locus YDL101C, strain DUN1, active compounds read low
[2] = S. cerevisiae deletion strains, locus YHR030C, strain SLT2, active compounds read low
[3] = S. cerevisiae deletion strains, locus YHR079C, strain IRE1, active compounds read low
[4] = S. cerevisiae deletion strains, locus YJL095W, strain BCK1, active compounds read low
[5] = S. cerevisiae deletion strains, locus YJR066W, strain TOR1, active compounds read low
[6] = S. cerevisiae deletion strains, locus YLR113W, strain HOG1, active compounds read low
[7] = S. cerevisiae deletion strains, locus YNL183C, strain NPR1, active compounds read low
[8] = S. cerevisiae deletion strains, locus YOR231W, strain MKK1, active compounds read low
[9] = S. cerevisiae deletion strains, locus YPL256C, strain CLN2, active compounds read low

SMILES: c1ccc(Sc2c(-c3ccccc3)nc3ccccn23)cc1
- normalized growth (S. cerevisiae deletion strains, locus YAL013W, strain DEP1, active compounds read low): 0.895 (active)
- normalized growth (S. cerevisiae deletion strains, locus YBR229C, strain ROT2, active compounds read low): 0.9 (active)
- normalized growth (S. cerevisiae deletion strains, locus YCL061C, strain MRC1, active compounds read low): 0.906 (active)
- normalized growth [1]: 0.929
- normalized growth (S. cerevisiae deletion strains, locus YDR150W, strain NUM1, active compounds read low): 0.8
- normalized growth (S. cerevisiae deletion strains, locus YEL061C, strain CIN8, active compounds read low): 0.869 (active)
- normalized growth (S. cerevisiae deletion strains, locus YGR078C, strain PAC10, active compounds read low): 0.884 (active)
- normalized growth [2]: 0.193 (active)
- normalized growth (S. cerevisiae deletion strains, locus YHR087W, strain rtc3, active compounds read low): 0.921
- normalized growth (S. cerevisiae deletion strains, locus YJR043C, strain POL32, active compounds read low): 0.93
- normalized growth (S. cerevisiae deletion strains, locus YJR075W, strain HOC1, active compounds read low): 0.833 (active)
- normalized growth (S. cerevisiae deletion strains, locus YKL190W, strain CNB1, active compounds read low): 0.79 (active)
- normalized growth (S. cerevisiae deletion strains, locus YLR039C, strain RIC1, active compounds read low): 0.657 (active)
- normalized growth (S. cerevisiae deletion strains, locus YLR058C, strain SHM2 (second series), active compounds read low): 0.899 (active)
- normalized growth (S. cerevisiae deletion strains, locus YLR085C, strain ARP6, active compounds read low): 0.275 (active)
- normalized growth (S. cerevisiae deletion strains, locus YLR262C, strain YPT6, active compounds read low): 0.78 (active)
- normalized growth (S. cerevisiae deletion strains, locus YML094W, strain GIM5, active compounds read low): 0.886
- normalized growth (S. cerevisiae deletion strains, locus YMR219W, strain ESC1, active compounds read low): 0.897 (active)
- normalized growth (S. cerevisiae deletion strains, locus YNL153C, strain GIM3, active compounds read low): 0.931
- normalized growth (S. cerevisiae deletion strains, locus YNL298W, strain CLA4 (second series), active compounds read low): 0.781 (active)
- normalized growth (S. cerevisiae deletion strains, locus YNL322C, strain KRE1, active compounds read low): 0.915 (active)
- normalized growth (S. cerevisiae deletion strains, locus YNR030W, strain Alg12, active compounds read low): 0.714 (active)
- normalized growth (S. cerevisiae deletion strains, locus YPL055C, strain LGE1, active compounds read low): 0.725 (active)
- normalized growth (S. cerevisiae deletion strains, locus YPL241C, strain CIN2, active compounds read low): 0.692 (active)
- normalized growth (S. cerevisiae deletion strains, locus YPR135W, strain CTF4, active compounds read low): 0.431 (active)
- normalized growth (S. cerevisiae strains, strain wild type, active compounds read low): 0.92

SMILES: COc1ccc(C2CC(c3ccccc3)=Nc3ccccc3S2)cc1OC (stereo not given)
- normalized growth (S. cerevisiae deletion strains, locus YAR019C, strain CDC15, active compounds read low): 0.969
- normalized growth (S. cerevisiae deletion strains, locus YBL105C, strain PKC1, active compounds read low): 0.962
- normalized growth (S. cerevisiae deletion strains, locus YBR135W, strain CKS1, active compounds read low): 0.974
- normalized growth (S. cerevisiae deletion strains, locus YBR136W, strain MEC1, active compounds read low): 0.947
- normalized growth (S. cerevisiae deletion strains, locus YBR160W, strain CDC28, active compounds read low): 0.975
- normalized growth (S. cerevisiae deletion strains, locus YDL017W, strain CDC7, active compounds read low): 0.965
- normalized growth (S. cerevisiae deletion strains, locus YDL028C, strain MPS1, active compounds read low): 0.975
- normalized growth [1]: 0.965
- normalized growth (S. cerevisiae deletion strains, locus YDL108W, strain KIN28, active compounds read low): 0.976
- normalized growth (S. cerevisiae deletion strains, locus YDL132W, strain cdc53, active compounds read low): 0.975
- normalized growth (S. cerevisiae deletion strains, locus YDL214C, strain PRR2, active compounds read low): 0.936
- normalized growth (S. cerevisiae deletion strains, locus YDR052C, strain DBF4, active compounds read low): 0.97
- normalized growth (S. cerevisiae deletion strains, locus YDR054C, strain cdc34, active compounds read low): 0.958
- normalized growth (S. cerevisiae deletion strains, locus YDR226W, strain ADK1, active compounds read low): 0.967
- normalized growth (S. cerevisiae deletion strains, locus YDR477W, strain SNF1, active compounds read low): 0.949
- normalized growth (S. cerevisiae deletion strains, locus YER123W, strain YCK3, active compounds read low): 0.939
- normalized growth (S. cerevisiae deletion strains, locus YER133W, strain GLC7, active compounds read low): 0.952
- normalized growth (S. cerevisiae deletion strains, locus YFL009W, strain cdc4, active compounds read low): 0.973
- normalized growth (S. cerevisiae deletion strains, locus YFL029C, strain CAK1, active compounds read low): 0.945
- normalized growth (S. cerevisiae deletion strains, locus YFR003C, strain YPI1, active compounds read low): 0.961
- normalized growth (S. cerevisiae deletion strains, locus YFR019W, strain FAB1, active compounds read low): 0.967
- normalized growth (S. cerevisiae deletion strains, locus YFR028C, strain CDC14, active compounds read low): 0.961
- normalized growth (S. cerevisiae deletion strains, locus YGR040W, strain KSS1, active compounds read low): 0.94
- normalized growth (S. cerevisiae deletion strains, locus YGR052W, strain FMP48, active compounds read low): 1.02
- normalized growth (S. cerevisiae deletion strains, locus YGR092W, strain DBF2, active compounds read low): 0.935
- normalized growth [2]: 0.887
- normalized growth [3]: 0.914
- normalized growth (S. cerevisiae deletion strains, locus YHR082C, strain KSP1, active compounds read low): 0.975
- normalized growth (S. cerevisiae deletion strains, locus YHR205W, strain SCH9, active compounds read low): 0.934
- normalized growth (S. cerevisiae deletion strains, locus YIL147C, strain SLN1, active compounds read low): 0.959
- normalized growth [4]: 0.941
- normalized growth (S. cerevisiae deletion strains, locus YJL128C, strain PBS2, active compounds read low): 0.943
- normalized growth (S. cerevisiae deletion strains, locus YJL157C, strain FAR1, active compounds read low): 0.968
- normalized growth (S. cerevisiae deletion strains, locus YJR016C, strain ILV3, active compounds read low): 0.966
- normalized growth (S. cerevisiae deletion strains, locus YJR066W, strain TOR1 (second series), active compounds read low): 0.901
- normalized growth [5]: 0.938
- normalized growth (S. cerevisiae deletion strains, locus YKL048C, strain ELM1, active compounds read low): 0.968
- normalized growth (S. cerevisiae deletion strains, locus YKL067W, strain YNK1, active compounds read low): 0.956
- normalized growth (S. cerevisiae deletion strains, locus YKL101W, strain HSL1, active compounds read low): 0.927
- normalized growth (S. cerevisiae deletion strains, locus YKL193C, strain SDS22, active compounds read low): 0.976
- normalized growth (S. cerevisiae deletion strains, locus YKL203C, strain TOR2, active compounds read low): 0.965
- normalized growth [6]: 0.889
- normalized growth (S. cerevisiae deletion strains, locus YLR133W, strain CKI1, active compounds read low): 0.948
- normalized growth (S. cerevisiae deletion strains, locus YLR403W, strain SFP1, active compounds read low): 0.929
- normalized growth (S. cerevisiae deletion strains, locus YML070W, strain DAK1, active compounds read low): 0.949
- normalized growth (S. cerevisiae deletion strains, locus YMR001C, strain CDC5, active compounds read low): 0.969
- normalized growth (S. cerevisiae deletion strains, locus YMR205C, strain PFK2 (second series), active compounds read low): 0.95
- normalized growth (S. cerevisiae deletion strains, locus YMR277W, strain FCP1, active compounds read low): 0.97
- normalized growth (S. cerevisiae deletion strains, locus YNL006W, strain LST8, active compounds read low): 0.988
- normalized growth (S. cerevisiae deletion strains, locus YNL020C, strain ARK1, active compounds read low): 0.939
- normalized growth (S. cerevisiae deletion strains, locus YNL161W, strain CBK1, active compounds read low): 0.962
- normalized growth [7]: 0.939
- normalized growth (S. cerevisiae deletion strains, locus YNL207W, strain RIO2, active compounds read low): 0.97
- normalized growth (S. cerevisiae deletion strains, locus YNL222W, strain SSU72, active compounds read low): 0.968
- normalized growth (S. cerevisiae deletion strains, locus YNL307C, strain MCK1 (second series), active compounds read low): 0.974
- normalized growth (S. cerevisiae deletion strains, locus YOL078W, strain AVO1, active compounds read low): 0.975
- normalized growth (S. cerevisiae deletion strains, locus YOL136C, strain PFK27, active compounds read low): 0.946
- normalized growth (S. cerevisiae deletion strains, locus YOR061W, strain CKA2, active compounds read low): 0.94
- normalized growth (S. cerevisiae deletion strains, locus YOR119C, strain RIO1, active compounds read low): 0.949
- normalized growth [8]: 0.918
- normalized growth (S. cerevisiae deletion strains, locus YOR329C, strain SCD5, active compounds read low): 0.97
- normalized growth (S. cerevisiae deletion strains, locus YPL031C, strain PHO85, active compounds read low): 0.932
- normalized growth (S. cerevisiae deletion strains, locus YPL153C, strain RAD53, active compounds read low): 0.958
- normalized growth (S. cerevisiae deletion strains, locus YPL204W, strain HRR25, active compounds read low): 0.948
- normalized growth (S. cerevisiae deletion strains, locus YPL209C, strain IPL1, active compounds read low): 0.975
- normalized growth [9]: 0.879
- normalized growth (S. cerevisiae deletion strains, locus YPR025C, strain CCL1, active compounds read low): 0.966
- normalized growth (S. cerevisiae deletion strains, locus YPR106W, strain ISR1, active compounds read low): 0.971
- normalized growth (S. cerevisiae deletion strains, locus YPR111W, strain DBF20, active compounds read low): 0.97
- normalized growth (S. cerevisiae deletion strains, strain NNK1, active compounds read low): 0.958
- normalized growth (S. cerevisiae deletion strains, strain TSCII, active compounds read low): 0.965

SMILES: Cc1ncc(C[n+]2csc(CCO)c2C)c(=O)[nH]1
- normalized growth [2]: 1.04
- normalized growth [3]: 1.05
- normalized growth [4]: 0.991
- normalized growth [5]: 0.984
- normalized growth [6]: 0.979
- normalized growth [7]: 0.976
- normalized growth [8]: 1.03
- normalized growth [9]: 1.05
